“And” between values parts separate entries of the source, which are not always exact repeats. Identical values can stand only once. Results filed as inconclusive are left out. Where a structure was tested more than once in an assay, its records may differ in their call. The source made the active and inactive calls. Unless noted, the call rests on the fitted dose curve; in most records, active means well fitted curve in the direction sought with a large enough effect in the repeat runs; inconclusive means weak or mixed curves; inactive means no such curve, though single readings can be large; an effect the other way counts as inactive or inconclusive.
What was measured:
[1] = qHTS assay for small molecule agonists of the p53 signaling pathway (AID 651631; calls by dose curve; further: nearly all actives have a fitted effect of over 15% in size; further: potency means the concentration at half of the fitted maximal effect)
In short: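 Readout was fluorescence from the LiveBLAzer FRET substrate, applied for 2 h at room temperature after 16 h compound exposure at 37 °C. Cells were the p53RE-bla HCT-116 line, with beta-lactamase driven by p53 response elements.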

[2] = qHTS assay for small molecules that induce genotoxicity in human embryonic kidney cells expressing luciferase-tagged ATAD5 (AID 651632); further: nearly all actives have a fitted effect of over 15% in size
In short: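 Luminescence read-out: after 16 hr compound exposure at 37C, ATAD5-luciferase HEK293T cells received Amplite, 30 min RT, then CCD imaging. A rise in signal marks genotoxic stress.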

[3] = qHTS assay for small molecule agonists of the p53 signaling pathway - cell viability (AID 651633; calls by dose curve; further: nearly all actives have a fitted effect of over 30% in size; further: potency means the concentration at half of the fitted maximal effect)
In short: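 p53RE-bla cells, seeded at 4,000 per well and rested 5 h at 37 C/5% CO2, received compounds in DMSO for 16 h at 37 C. CellTiter-Glo was then added, and luminescence was read after 30 min at room temperature to gauge cytotoxicity.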

[4] = qHTS assay for small molecules that induce genotoxicity in human embryonic kidney cells expressing luciferase-tagged ATAD5 - cell viability (AID 651634; calls by dose curve; further: nearly all actives have a fitted effect of over 25% in size)
In short: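 HEK293T ATAD5-luc cells, 2,000/well; compound 15.5 hr, 37C/5% CO2; CellTiter-Fluor 30 min, 37C; fluorescence read.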

[5] = qHTS assay for small molecule disruptors of the mitochondrial membrane potential - cell viability (AID 720634; calls by dose curve;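 further: human HepG2 liver cancer cells; series mostly up to about 83 µM; nearly all actives have a fitted effect of over 20% in size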)
In short: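 Luminescence from CellTiter-Glo (ATP content) gave viability in HepG2 cells, read in the same wells as the MMP dye assay after 1 hr compound exposure at 37 C.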

[6] = qHTS assay for small molecule disruptors of the mitochondrial membrane potential (AID 720635); further: potency means the concentration at half of the fitted maximal effect
In short: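 HepG2 cells (2,000/well) attached overnight at 37C, then took compound for 1 hr at 37C, 5% CO2. Mito-MPS dye was added for 30 min; fluorescence was read at 490/535 nm (monomers) and 540/590 nm (aggregates).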

[7] = qHTS assay to test for compound auto fluorescence at 590 nm (red) in HepG2 cells (AID 720674)
In short: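 Compound auto-fluorescence is scored relative to Rose Bengal sodium, measured at 540/590 nm in live HepG2 cultures after 1 hr compound contact (37 C, 5% CO2).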

[8] = qHTS assay to test for compound auto fluorescence at 535 nm (green) in HepG2 cells (AID 720675)
[9] = qHTS assay to test for compound auto fluorescence at 460 nm (blue) in HEK293 cells (AID 720678)
In short: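 Measured: blue fluorescence (Ex 405/Em 460 nm) of compound-treated HEK293 cells, incubated overnight at 37C with 5% CO2 and scaled to triamterene equivalents.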

[10] = qHTS assay to test for compound auto fluorescence at 590 nm (red) in HEK293 cells (AID 720679)
In short: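 Using HEK293 cells at 2,000 per well, the screen added 23 nL of each compound after cell attachment and incubated overnight (37C, 5% CO2). The plate reader then captured red-label fluorescence, Ex/Em 540/590nm.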

[11] = qHTS assay to test for compound auto fluorescence at 535 nm (green) in HEK293 cells (AID 720680)
[12] = qHTS assay to test for compound auto fluorescence at 460 nm (blue) in HEK293 cell free culture (AID 720681)
In short: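 Test compounds were pinned into cell-free culture medium (DMEM with 10% FBS) and fluorescence was read directly at Ex/Em 405/460 nm. Signals were expressed as fluorescence equivalents of triamterene, with DMSO vehicle as control.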

[13] = qHTS assay to test for compound auto fluorescence at 535 nm (green) in HEK293 cell free culture (AID 720682)
In short: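 Compounds were pin-transferred into cell-free DMEM with 10% FBS, and green fluorescence was read at excitation 485 nm and emission 535 nm. Intensities were expressed as fluorescein-equivalent values.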

[14] = qHTS assay to test for compound auto fluorescence at 590 nm (red) in HEK293 cell free culture (AID 720683)
In short: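 Tox21 10K library compounds were pinned into cell-free DMEM with 10% FBS and fluorescence was read at excitation 540 nm. Activity is expressed as Rose Bengal sodium equivalency.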

[15] = qHTS assay to test for compound auto fluorescence at 590 nm (red) in HepG2 cell free culture (AID 720684)
In short: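 Ex 540 / Em 590 nm read of compound in cell-free MEM (10% FBS). Rose Bengal sodium reference.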

[16] = qHTS assay to test for compound auto fluorescence at 460 nm (blue) in HepG2 cell free culture (AID 720685)
In short: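 Cell-free plates of MEM plus 10% FBS received 23 nL compound or DMSO vehicle; blue-channel (405/460 nm) intensity scored against triamterene as reference fluorophore.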

[17] = qHTS assay to test for compound auto fluorescence at 535 nm (green) in HepG2 cell free culture (AID 720686)
[18] = qHTS assay to test for compound auto fluorescence at 460 nm (blue) in HepG2 cells (AID 720687)
In short: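 Cells (2,000/well in MEM with 10% FBS) attached overnight at 37 C, then were exposed to compound or DMSO for 1 hr at 37 C, 5% CO2. Fluorescence read at Ex/Em 405/460 nm, expressed as triamterene-equivalent signal.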

[19] = biological target: Glucocorticoid receptor (Homo sapiens) (UniProt P04150); assay: qHTS assay to identify small molecule agonists of the glucocorticoid receptor (GR) signaling pathway (AID 720691; active means well fitted activation curve with a large enough effect in the signal ratio in the repeat runs, not every such curve was filed as active; the % refers to the signal ratio; further: potency means the concentration at half of the fitted maximal effect)
In short: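 HeLa GR-bla reporter line; cells pre-incubated 4 h, compound in DMSO 18 h at 37 C; LiveBLAzer B/G FRET substrate 2 h RT; fluorescence intensity read-out.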

[20] = biological target: Glucocorticoid receptor (Homo sapiens) (UniProt P04150); assay: qHTS assay to identify small molecule antagonists of the glucocorticoid receptor (GR) signaling pathway (AID 720692; active means well fitted inhibition curve with a large enough effect in the signal ratio in the repeat runs, not every such curve was filed as active; the % refers to the signal ratio)
In short: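 Read-out: beta-lactamase FRET substrate fluorescence, 2 h at room temperature, in HeLa cells stably carrying a GRE-driven bla reporter. Compounds were co-incubated with 5 nM dexamethasone agonist (final) for 18 h at 37 C.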
On the % scale 0 is the no-effect control and ±100 the full control effect.

Glucocorticoid receptor (Homo sapiens), sequence (P04150 whole entry, looked up): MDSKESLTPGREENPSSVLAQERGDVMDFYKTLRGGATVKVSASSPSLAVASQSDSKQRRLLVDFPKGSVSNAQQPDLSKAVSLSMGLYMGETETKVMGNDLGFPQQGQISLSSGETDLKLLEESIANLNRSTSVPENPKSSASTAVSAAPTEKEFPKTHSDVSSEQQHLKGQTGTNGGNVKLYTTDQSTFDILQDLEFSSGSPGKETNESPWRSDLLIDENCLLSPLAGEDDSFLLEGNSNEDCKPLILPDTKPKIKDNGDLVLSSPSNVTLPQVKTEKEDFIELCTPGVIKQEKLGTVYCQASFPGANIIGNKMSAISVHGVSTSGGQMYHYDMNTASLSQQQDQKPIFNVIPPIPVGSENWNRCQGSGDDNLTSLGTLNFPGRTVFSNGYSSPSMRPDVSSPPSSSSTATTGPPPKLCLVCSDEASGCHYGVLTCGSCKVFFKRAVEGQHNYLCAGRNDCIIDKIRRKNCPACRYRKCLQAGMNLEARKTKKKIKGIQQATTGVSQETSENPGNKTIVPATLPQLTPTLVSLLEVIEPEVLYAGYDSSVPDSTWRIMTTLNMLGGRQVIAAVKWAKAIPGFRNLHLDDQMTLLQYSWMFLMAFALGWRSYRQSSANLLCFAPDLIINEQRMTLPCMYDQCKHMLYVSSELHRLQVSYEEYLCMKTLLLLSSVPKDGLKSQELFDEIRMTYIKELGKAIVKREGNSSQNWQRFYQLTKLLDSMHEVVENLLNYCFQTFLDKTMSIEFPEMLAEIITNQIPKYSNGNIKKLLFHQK

O=C(Nc1ccc([N+](=O)[O-])cc1)Nc1ccc([N+](=O)[O-])cc1
active: Potency [6] 0.422 µM
inactive: Potency [1] | Potency [2] | Potency [3] | Potency [4] | Potency [5] | outcome [7] | outcome [8] | Potency [9] | outcome [10] | outcome [11] | Potency [12] | outcome [13] | outcome [14] | outcome [15] | Potency [16] | outcome [17] | Potency [18] | Potency [19]

CC1=CC(=O)CC(C)(C)C1(O)/C=C/C(C)=C\C(=O)O (stereo unspecified)
inactive: Potency [1] | Potency [2] | Potency [3] | Potency [4] | Potency [5] | Potency [6] | outcome [7] | outcome [8] | Potency [9] | outcome [10] | outcome [11] | Potency [12] | outcome [13] | outcome [14] | outcome [15] | outcome [17] | Potency [19] | Potency [20]

CCCCCCCC/C=C\CCCCCCCC(=O)OC
inactive: Potency [1] | Potency [2] | Potency [3] | Potency [4] | Potency [5] | Potency [6] | outcome [7] | outcome [8] | Potency [9] | outcome [10] | Potency [12] | outcome [13] | outcome [14] | outcome [15] | Potency [16] | outcome [17] | Potency [18] | Potency [19]

CCCCCCCCSCCO
active: Potency [6] 24.3 µM
inactive: Potency [1] | Potency [2] | Potency [3] | Potency [4] | Potency [5] | outcome [7] | outcome [8] | Potency [9] | outcome [10] | outcome [11] | Potency [12] | outcome [13] | outcome [14] | outcome [15] | Potency [16] | outcome [17] | Potency [18] | Potency [19] | Potency [20]

CN1CCCN=C1/C=C/c1cccs1
inactive: Potency [1] | Potency [2] | Potency [3] | Potency [4] | Potency [5] | Potency [6] | outcome [7] | outcome [8] | Potency [9] | outcome [10] | outcome [11] | Potency [12] | outcome [13] | outcome [14] | outcome [15] | Potency [16] | outcome [17] | Potency [19] | Potency [20]

CCOC(=O)C(C)Oc1ccc(Oc2nc3ccc(Cl)cc3o2)cc1 (stereo unspecified)
inactive: Potency [1] | Potency [2] | Potency [3] | Potency [4] | Potency [5] | Potency [6] | outcome [7] | outcome [8] | Potency [9] | outcome [10] | Potency [12] | outcome [13] | outcome [14] | outcome [15] | Potency [16] | outcome [17] | Potency [18] | Potency [19]

Cc1ccc(S)cc1
inactive: Potency [1] | Potency [2] | Potency [3] | Potency [4] | Potency [5] | Potency [6] | outcome [7] | outcome [8] | Potency [9] | outcome [11] | Potency [12] | outcome [13] | outcome [14] | outcome [15] | Potency [16] | outcome [17] | Potency [18]

CC(=O)Nc1ccc(N)cc1
inactive: Potency [1] | Potency [2] | Potency [3] | Potency [4] | Potency [5] | Potency [6] | outcome [7] | outcome [8] | Potency [9] | outcome [10] | outcome [11] | Potency [12] | outcome [13] | outcome [14] | outcome [15] | Potency [16] | outcome [17] | Potency [18] | Potency [19] | Potency [20]

CCC(=O)Oc1ccc(/C(CC)=C(\CC)c2ccc(OC(=O)CC)cc2)cc1
inactive: Potency [2] | Potency [3] | Potency [4] | Potency [5] | outcome [7] | outcome [8] | Potency [9] | outcome [10] | outcome [11] | Potency [12] | outcome [13] | outcome [14] | outcome [15] | Potency [16] | outcome [17] | Potency [18]
active: Potency [1] 15.4 µM | Potency [6] 8.63 µM

Cc1cc(O)c(C(C)C)cc1Cl
inactive and 4.33 µM (active): Potency [6]
inactive: Potency [1] | Potency [2] | Potency [4] | Potency [5] | outcome [7] | outcome [8] | Potency [9] | outcome [10] | outcome [11] | Potency [12] | outcome [13] | outcome [14] | outcome [15] | outcome [17] | Potency [18] | Potency [19]
inactive and 54.5 µM (active): Potency [3]

CC(=O)[C@H]1CC[C@H]2[C@@H]3C[C@H](C)C4=CC(=O)CC[C@]4(C)[C@H]3[C@@H](O)C[C@]12C
active: Potency [19] 0.0323 µM
inactive: Potency [1] | Potency [2] | Potency [3] | Potency [4] | Potency [5] | fluorescence, relative to Rose Bengal [7] 0.133% [at 18.6 µM] | fluorescence, % of fluorescein control [8] -0.105% [at 18.6 µM] | fluorescence, % of triamterene [9] -0.0231% [at 18.6 µM] | fluorescence, % of fluorescent control [10] -0.987% [at 18.6 µM] | fluorescence, % of fluorescein [11] 0.123% [at 18.6 µM] | fluorescence, % of fluorescent control [12] -0.0076% [at 18.6 µM] | activity change [13] -0.0137% [at 18.6 µM] | fluorescence, % of fluorescent control [14] -0.395% [at 18.6 µM] | fluorescence, % of Rose Bengal [15] -0.145% [at 18.6 µM] | fluorescence, % of fluorescent control [16] 0.0471% [at 18.6 µM] | fluorescence, % of fluorescein control [17] 0.189% [at 18.6 µM] | fluorescence, % of fluorescent control [18] 0.0065% [at 18.6 µM]

CN1CCN(CCCN2c3ccccc3Sc3ccc(S(=O)(=O)N(C)C)cc32)CC1
inactive: Potency [1] | Potency [2] | Potency [3] | Potency [4] | Potency [5] | fluorescence, relative to Rose Bengal [7] -0.708% [at 18.6 µM] | fluorescence, % of fluorescein control [8] -0.102% [at 18.6 µM] | fluorescence, % of triamterene [9] 0.42% [at 18.6 µM] | fluorescence, % of fluorescent control [10] 0.005% [at 18.6 µM] | fluorescence, % of fluorescein [11] 0.046% [at 18.6 µM] | fluorescence, % of fluorescent control [12] 0.0966% [at 18.6 µM] | activity change [13] 0.0013% [at 18.6 µM] | fluorescence, % of fluorescent control [14] 0.122% [at 18.6 µM] | fluorescence, % of Rose Bengal [15] 0.748% [at 18.6 µM] | fluorescence, % of fluorescein control [17] 0.0675% [at 18.6 µM] | fluorescence, % of fluorescent control [18] 0.123% [at 18.6 µM] | Potency [19]

CCCCOC(=O)CCS
inactive: Potency [1] | Potency [2] | Potency [3] | Potency [4] | Potency [5] | outcome [7] | outcome [8] | outcome [10] | outcome [11] | Potency [12] | outcome [13] | outcome [14] | outcome [15] | outcome [17] | Potency [18] | Potency [19]
